Experimental data reported in PubChem BioAssay AID1851 (National Center for Advancing Translational Sciences (NCATS), 2009).
The campaign covered roughly 16,000 compounds. About 2,600 (16%) were called active. Not shown: some 20% with an inconclusive outcome. The call rests on the fitted dose curve; in most records, active means well fitted curve in the direction sought with a large enough effect; inconclusive means small, poorly fitted or top-dose-only effect, or effect the other way; inactive means no such curve, though single readings can be large or run the other way. Only a sample is shown. Some compounds were tested as several samples or in several runs, with calls that do not always agree. Square brackets hold non-standard residues; d marks the D form. Peptide text beside a SMILES is read from it. * marks the point of attachment. ξ: configuration not given here. Cbz = O=C(OCc1ccccc1)*; ξA = CC(N)C(=O)O

target: Cytochrome P450 2D6 (Homo sapiens) (UniProt P10635); test: Cytochrome panel assay with activity outcomes; details: recombinant CYP, pro-luciferin dealkylation, luminescence, p450-cyp2d6; series mostly up to 57.1 µM; activity, negative = inhibition: at the top concentration
On the % scale 0 is the no-effect control and ±100 the full control effect.

Sequence of Cytochrome P450 2D6 (Homo sapiens) (P10635 whole entry, looked up): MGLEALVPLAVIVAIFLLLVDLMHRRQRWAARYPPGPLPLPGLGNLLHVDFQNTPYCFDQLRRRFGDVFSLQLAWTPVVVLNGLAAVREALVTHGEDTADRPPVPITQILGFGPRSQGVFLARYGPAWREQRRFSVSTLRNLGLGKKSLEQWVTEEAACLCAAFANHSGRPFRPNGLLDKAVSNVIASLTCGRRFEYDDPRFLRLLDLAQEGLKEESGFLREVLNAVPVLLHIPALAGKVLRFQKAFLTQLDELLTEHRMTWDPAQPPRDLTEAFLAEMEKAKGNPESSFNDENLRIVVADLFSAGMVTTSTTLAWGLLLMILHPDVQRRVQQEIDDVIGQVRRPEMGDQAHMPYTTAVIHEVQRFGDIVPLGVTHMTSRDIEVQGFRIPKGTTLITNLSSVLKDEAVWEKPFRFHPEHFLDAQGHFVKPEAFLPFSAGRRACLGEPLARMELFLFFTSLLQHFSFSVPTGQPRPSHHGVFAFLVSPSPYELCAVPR

Row | Structure (SMILES) | activity, negative = inhibition | AC50
1 | CNc1nc(NCCOC23CC4CC(CC(C4)C2)C3)nc(OCC(F)(F)F)n1 | – | inactive
2 | Cc1cc(C)c(C#N)c(SCc2cc3c(cc2Cl)OCO3)n1 | – | 8.91 µM (active)
3 | CCOc1ccc(N2C(=O)/C(=C/c3cccs3)N(CC(=O)OC)C2=S)cc1 | -8.94% (inactive) | –
4 | CCCCSc1ccc2nc(-c3ccc(C#N)cc3)cn2c1 | -24.5% (inactive) | –
5 | O=C(CN(c1ccccc1)S(=O)(=O)c1ccccc1)NCCSCc1ccco1 | – | 15.8 µM (active)
6 | CCC(=O)Nc1cccc(NC(=O)CSc2nnnn2Cc2ccccc2)c1 | -19.3% (inactive) | –
7 | O=C(CCNC(=O)Cn1cnc2ccccc2c1=O)NCC1COc2ccccc2O1 (configuration not stated) | 16.6% (inactive) | –
8 | CCNc1nc(Oc2c(Cl)cccc2Cl)cc(C(F)(F)F)n1 | -16.5% (inactive) | –
9 | O=C(c1cc(C(F)(F)F)cc(C(F)(F)F)c1)N1CCC2(CC1)CN(c1ccncc1)C2 | -15.3% (inactive) | –
10 | Cc1noc(C)c1CS(=O)(=O)c1ccc(Br)cc1 | -11.4% (inactive) | –
11 | N[C@@H](Cn1cc(I)c(=O)n(Cc2ccc(C(=O)O)cc2)c1=O)C(=O)O | – | 2.51 µM (active)
12 | CO[C@@H]1/C=C\O[C@]2(C)Oc3c(C)c(O)c4c(O)c(cc(O)c4c3C2=O)NC(=O)/C(C)=C\C=C/[C@H](C)[C@@H](O)[C@H](C)[C@H](O)[C@H](C)[C@H](OC(C)=O)[C@@H]1C | 11.7% [at 11.4 µM] (inactive) | –
13 | CCCCOC(=O)Nc1ccccc1C(=O)OC | -3.17% (inactive) | –
14 | CN1CCN(CCCNC(=O)c2ccc(CSCc3cccc(Cl)c3)o2)CC1 | – | 10 µM (active)
15 | COc1ccccc1CC(=O)O/N=C(\N)c1cccc([N+](=O)[O-])c1 | -22.3% (inactive) | –
16 | Cc1ccc(C)c(/C(O)=C2/C(=O)C(=O)N(CCN3CCOCC3)C2c2ccco2)c1 (configuration not stated) | 19.6% (inactive) | –
17 | CC(C)c1ccc(-c2nnn(CCC(=O)O)n2)cc1 | 6.28% (inactive) | –
18 | CCN1C(=O)CC(N2CCN(CC(=O)NC(C)C)CC2)C1=O (configuration not stated) | 22.1% (inactive) | –
19 | O=C(NCC(c1cccnc1)N1CCOCC1)Nc1ccccc1 (configuration not stated) | -29% (inactive) | –
20 | COc1ccc2nc(NC(=O)CSc3nnc(C)s3)sc2c1 | – | inactive
21 | CN(C)CCNC(=O)c1cc(Br)ccc1Cl | -18.4% (inactive) | –
22 | Cc1nc(SCC(=O)Nc2c(C)nn(C)c2C)c2cnn(-c3ccccc3)c2n1 | 7.46% (inactive) | –
23 | CCOC(=O)Cn1c(-c2ccccc2)nc2ccccc2c1=O | -14.6% (inactive) | –
24 | COc1cc(N=C(N)N=C(N)N)c2ncccc2c1 | -2.16% [at 11.4 µM] (inactive) | –
25 | CC(CO)(CO)Nc1ncnc2ccccc12 | -4.58% [at 11.4 µM] (inactive) | –
26 | CN(C)/C=C/C(=O)c1ccc(Cl)cc1 | – | inactive

Row | Structure (SMILES) | activity, negative = inhibition | AC50
27 | Cc1ccc(Nc2nc(-c3sc(NC(=O)c4cccc(Cl)c4)nc3C)cs2)cc1 | -6.37% (inactive) | –
28 | Cc1cccc(-n2c(=O)c3c(n4cnnc24)-c2ccccc2CC32CCCCC2)c1 | -15.5% (inactive) | –
29 | CN1CCN(c2ncncc2-c2ccc(N(C)C)cc2)CC1 | – | 10 µM (active)
30 | O=C(Nc1cccc(-c2nc3ccccc3s2)c1)c1ccc2c(c1)OCO2 | – | 0.1 µM (active)
31 | CC[C@H](Cc1c(I)cc(I)c(N)c1I)C(=O)O | -4.01% [at 25.6 µM] (inactive) | –
32 | Cc1cccc(C(=O)N/N=C/c2ccc(OCC(=O)N3CCCCC3)cc2)c1 | -11.8% (inactive) | –
33 | CCOC(=O)N1CCN(C(=O)CN(C)S(=O)(=O)c2ccc3c(c2)C(C)(C)C(=O)N3C)CC1 | 20.2% (inactive) | –
34 | COc1ccc(C(=O)N2CCC3(CCN(Cc4ccncc4)CC3)CC2)cc1 | -11.6% (inactive) | –
35 | CCn1c(C)nc2cc(C(=O)NNS(=O)(=O)c3ccccc3F)ccc21 | -5.81% (inactive) | –
36 | C1CCc2nnnn2CC1 | -1.71% (inactive) | –
37 | Cc1cnc(CNc2ccnc(-c3cccc(NS(C)(=O)=O)c3)n2)cn1 | 4.19% (inactive) | –
38 | CCC(C)(C)n1nnnc1C(C(C)C)N(Cc1ccco1)Cc1cc2cc3c(cc2[nH]c1=O)OCO3 (configuration not stated) | – | 14.1 µM (active)
39 | CC(=O)N1CCC2(CC1)CCN(c1ccccn1)CC2 | 6.43% (inactive) | –
40 | O=C1CC(c2ccc3c(c2)OCO3)CN1 (configuration not stated) | -9.95% (inactive) | –
41 | CCOC(=O)c1c(NC(=O)CCC(=O)N2CCOCC2)sc2c1CC(C)(C)OC2 | -6.11% (inactive) | –
42 | CCOc1ccc(C(=O)Nc2ccc(NC(=O)c3ccco3)c(Cl)c2)cc1Br | 0.903% (inactive) | –
43 | Cc1cccc(C)c1NC(=O)CN1CCN(CCCC(c2ccc(F)cc2)c2ccc(F)cc2)CC1 | – | 5.01 µM (active)
44 | CC1(C)[C@@H]2CC[C@]1(C)[C@@H](OC(=O)/C=C\c1ccccc1)C2 | 2.99% [at 11.4 µM] (inactive) | –
45 | CCC/C=C(\CCC)C(NS(=O)(=O)c1ccc(C(F)(F)F)cc1)c1ccc(-c2ccccc2)cc1 (configuration not stated) | 1.52% (inactive) | –
46 | CCCCc1c(O)nc(SCCN(C)C)n(-c2ccccc2)c1=O | -18.2% (inactive) | –
47 | Nc1ccccc1CCCC(=O)O | -8.09% [at 11.4 µM] (inactive) | –
48 | CC(C)(C)N1C(=O)[C@H]2[C@H]3[C@H](O)[C@H](O)C/C(=N/NC(=O)OCc4ccccc4)[C@H]3CC[C@@H]2C1=O | 6.89% [at 11.4 µM] (inactive) | –
49 | Cc1ccc(C(=O)COC(=O)c2ccccc2N2C(=O)C3C4CCC(C4)C3C2=O)cc1C (configuration not stated) | -11.3% (inactive) | –
50 | CC(C)OC(=O)c1cc2ccccc2oc1=O | -6.6% (inactive) | –
51 | CN(Cc1ccco1)c1ncncc1-c1ccccc1Cl | – | 12.6 µM (active)
52 | COC(=O)CNC(=O)C(C)NC(=O)CNC(=O)OCc1ccccc1 (stereo not drawn) (Cbz-Gly-[ξA]-Gly-OMe) | 25.8% (inactive) | –

Row | Structure (SMILES) | activity, negative = inhibition | AC50
53 | OCCNc1nc2ccccc2[nH]1 | 1.74% (inactive) | –
54 | Cc1c(C(=O)NN2CCN(C)CC2)cccc1[N+](=O)[O-] | – | inactive
55 | O=c1c(-c2ccc(Cl)cc2)[n+]([O-])c2ccccc2n1OCc1ccccn1 | 14.8% (inactive) | –
56 | O=C(OC1CCN(c2ncc(C(F)(F)F)cc2Cl)CC1)c1cccc(C(F)(F)F)c1 | -3.01% (inactive) | –
57 | O=C(Nc1cccc(F)c1)N1CCC2(CC1)CCN(C(=O)c1ccco1)CC2 | -5.21% (inactive) | –
58 | O=c1onc(-c2cccs2)n1Cc1ccccc1 | – | 11.2 µM (active)
59 | O=C(c1cnccn1)N1CCC[C@@]2(CCN(Cc3ccncc3)C2)C1 | -14.8% (inactive) | –
60 | O=C(c1csnn1)N1CCC2(CC1)CN(Cc1cc(C(F)(F)F)cc(C(F)(F)F)c1)C2 | – | 12.6 µM (active)
61 | COc1ccc(C(=O)N/N=C(\C)Cn2nc([N+](=O)[O-])cc2C)cc1 | -23.1% (inactive) | –
62 | O=c1oc2c(Cl)cc(Cl)cc2cc1-c1nnc(Nc2ccccc2F)s1 | 5.36% (inactive) | –
63 | CCSc1nnc(-c2ccccc2NC(C)=O)c(=O)[nH]1 | -26.1% (inactive) | –
64 | O=C(Nc1ccc(Br)cc1)C1CCC(=O)N1Cc1ccccc1Cl (configuration not stated) | -23.9% (inactive) | –
65 | COc1ccc(C(=O)n2c(SC)nc3cc4c(cc32)OCCO4)cc1 | -8.26% (inactive) | –
66 | COc1ccc(-n2c(=O)c(-c3ccccc3)nc3cnc(N4CCOCC4)nc32)cc1 | -0.0357% (inactive) | –
67 | CC(C)CC1NC(=S)N(C2CCCCC2)C1=O (configuration not stated) | 4.01% (inactive) | –
68 | COc1ccccc1-c1c(C)oc2c(CN3CCN(CCO)CC3)c(O)ccc2c1=O | -8.47% (inactive) | –
69 | CCn1c2ccc(Cl)cc2c2nc3ccccc3nc21 | -11.3% (inactive) | –
70 | Cc1nc2c3cnn(-c4ccc(C)c(C)c4)c3ncn2n1 | -12.9% (inactive) | –
71 | CC(=O)OCCNC(=O)c1cccnc1 | 3.52% (inactive) | –
72 | CN(C)CCC=C1c2ccccc2C=Cc2ccccc21 | – | 6.31 µM (active)
73 | C=CC(=O)NC(NC(=O)C=C)c1ccc(Br)cc1 | 11% (inactive) | –
74 | COc1cccc(-c2cncnc2N(C)Cc2ccco2)c1 | – | 12.6 µM (active)
75 | CCn1ccnc1C[C@@H]1COc2ccccc2O1 | – | 1.58 µM (active)
76 | O=C(O)[C@@H]1[C@@H](C(=O)NCc2ccccn2)[C@@H]2C=C[C@@H]1O2 | 8.57% [at 11.4 µM] (inactive) | –
77 | Cc1ccc(NC(=O)CCC(=O)NNC(=O)c2ccco2)cc1C | -9.64% (inactive) | –
78 | CCCc1nnc(NC(=O)CCC(=O)NCc2ccccc2OC)s1 | -11% (inactive) | –

Row | Structure (SMILES) | activity, negative = inhibition | AC50
79 | O=S(=O)(O)c1cc(O)c2c(O)c(N=Nc3cccc4ccccc34)c(S(=O)(=O)O)cc2c1 | -16% [at 11.4 µM] (inactive) | –
80 | O=C(Nc1ccccc1)N1CCSc2cc(Cl)ccc21 | -11.2% (inactive) | –
81 | Cn1c(=O)c(-c2cccs2)nc2cnc(Oc3ccccc3)nc21 | 1.93% (inactive) | –
82 | Oc1cc2c(c(Cl)c1O)CCNC[C@H]2c1ccccc1 | – | 10 µM (active)
83 | CCn1ccc(C(=O)NC2=C(C#N)CCC2)n1 | 4.95% (inactive) | –
84 | O=C(CCNC(=O)c1ccccc1)OCN1C(=O)c2ccccc2C1=O | 4.05% (inactive) | –
85 | CC(C)NC(=O)C(C)n1cccc1C(=O)c1ccccc1 (configuration not stated) | 1.03% (inactive) | –
86 | O=C(O)c1cccc(OCCO)c1 | 5.58% [at 11.4 µM] (inactive) | –
87 | COc1ccc(O[C@H]2C=C[C@@H](c3ccccc3)O[C@@H]2CO/N=C\[C@@H](C)[C@H](OCc2ccccc2)C(C)C)cc1 | 8.39% [at 11.4 µM] (inactive) | –
88 | C/C(=N/NC(=O)c1ccc(C)s1)c1cccc(NC(=O)COc2ccc(Cl)cc2C)c1 | -16.1% (inactive) | –
89 | CC(C)CN1CC[C@@]2(CCCN(S(=O)(=O)c3ccccc3)C2)C1 | – | 0.501 µM (active)
90 | Cc1ccc(S(=O)(=O)NCC(=O)N(CC(=O)NCc2ccco2)Cc2cccs2)cc1 | – | 3.98 µM (active)
91 | NC(=O)c1ncn([C@@H]2O[C@@H](CO)[C@@H](O)[C@H]2O)c1O | 3.94% (inactive) | –
92 | C[C@@]12C(=O)OC(=O)[C@]1(C)[C@H]1CC[C@@H]2O1 | 8.05% [at 25.6 µM] (inactive) | –
93 | COC(=O)c1ccc(C#CC(NP(=O)(c2ccccc2)c2ccccc2)c2ccccc2)cc1 (configuration not stated) | -5.92% (inactive) | –
94 | Brc1ccc(-c2nnc(-c3cccc(Br)c3)o2)cc1 | 16.4% (inactive) | –
95 | COC(=O)c1cccc(NC(=O)/C=C/c2cccc([N+](=O)[O-])c2)c1 | – | inactive
96 | CCOC(=O)C1=C[C@@]2(CC)CCCN3CCc4c(n1c1ccccc41)[C@H]32 | – | 6.31 µM (active) and inactive
97 | COC(=O)CSC1=C(C#N)C(c2cccc(F)c2)CC(=O)N1 (configuration not stated) | -27.1% (inactive) | –
98 | O=C(O)CCC(=O)N1CCOc2ccc(Cl)cc21 | 7.6% (inactive) | –
99 | CCOc1ccc(C(=O)Nc2cccc(-c3nc4cccnc4o3)c2)cc1Cl | -14.5% (inactive) | –
100 | COC(Cc1nnc(SC)n1-c1ccc(Cl)cc1)OC | -0.686% (inactive) | –
101 | c1ccc(-c2csc3ncn4cnnc4c23)cc1 | 16.6% (inactive) | –
102 | NC[C@](O)(CS(=O)(=O)O)c1ccc(Cl)cc1 | 17.4% (inactive) | –
